The list is not random: actives were taken first. Their share in the collection is about 7.4%.
HEK293 tox: kills HEK 293 cells; HEK 293 viability, ATP luminescence (CellTiter-Glo), 48-72 h; Potency, µM (titrated, usually from 115 µM), most hits filed as inhibitors; 94,000 tested, 6.6% active; note: nearly all actives have a fitted effect of over 60% in size
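250 HEK 293 cells/well; compound by pintool; incubated 48 or 72 hr at 37 degree Celsius; CellTiter-Glo added, 10 min RT, luminescence imaged.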
NIH3T3 tox: NIH 3T3 cell cytotoxicity; NIH 3T3 viability, CellTiter-Glo ATP luminescence, 48-72 h; Potency, µM (titrated, usually from 96.7 µM), usual class: inhibitors; 94,000 tested, 4.3% active; note: nearly all actives have a fitted effect of over 55% in size
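Cells were seeded at 400 per well, treated with pin-transferred compound, and kept 48 or 72 hr at 37 °C before CellTiter-Glo addition and luminescence imaging of cellular ATP.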
SNCA viab count: cell viability loss counter-screen; 150,000 tested, 0.12% active; AID 1671193; Potency, µM (titrated, usually from 57.1 µM), usual class: cytotoxic; HEK-293-SNCA-luc viability, GF-AFC fluorescence, 24 h; note: nearly all actives have a fitted effect of over 30% in size
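HEK-293-SNCA-luc cells (1500/well) plated 24 h, then exposed 24 h to a dilution series; GF-AFC added 30 min at 37C, fluorescence 405/540 nm; normalised to medium-only and DMSO wells, Hill fit.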
Luciferase inh: Photinus pyralis luciferase inhibition; purified P. pyralis luciferase, luminescence, biochemical; P08659; Potency, µM (series often up to 115 µM), actives largely listed as inhibitors; 76,000 tested, 2.5% active; note: nearly all actives have a fitted effect of over 65% in size
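Luminescence read by CCD imaging after purified firefly luciferase (10nM final) was added to substrate buffer holding 10uM D-luciferin and 10uM ATP, pH 7.5, pre-dosed with compound.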
SNCA expr inh: reduces expression of the alpha-synuclein gene | HEK-293 SNCA-luciferase knock-in, luminescence, 24 h | Potency, µM (highest dose often 57.2 µM), hits mostly inhibitors | 140,000 tested, 0.17% active | AID 1671194; note: nearly all actives have a fitted effect of over 45% in size
NPR1 antag: human Npr1 receptor antagonism | P16066 | HEK293 hNpr1 GloSensor cGMP, ANP-stimulated luminescence | Potency, µM (doses to about 46.3 µM), actives largely listed as inhibitors | 76,000 tested, 1.6% active; calls by dose curve; note: nearly all actives have a fitted effect of over 60% in size
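HEK293 cells stably expressing human Npr1 and cGMP GloSensor pGS-40F, loaded 2 h with 2% GloSensor reagent, given compound 30 min at room temperature. Luminescence read before and 20 min after 0.1 nM hNppA.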
Of the large screens only hits and unclear results are named; the others gave an inactive call. Unless noted, calls come from the whole dose curve; as a rule, active = well fitted curve in the direction sought with a large enough effect; inconclusive = small, poorly fitted or top-dose-only effect, or another doubt; inactive = no such curve, though single readings can be large; an effect the other way counts as inactive or inconclusive.

Cc1csc(NC(=O)[C@@H]2C[C@H](c3ccc(F)cc3)N(Cc3ccccc3Cl)C2)n1	HEK293 tox inconclusive, NIH3T3 tox inconclusive, SNCA viab count inconclusive, NPR1 antag inconclusive
CC(C)NC(=O)c1ccc2c(c1)C1(CCN(CC3CC3)C1)CN2Cc1ccccc1 (stereo unspecified)	HEK293 tox inconclusive, NIH3T3 tox 89µM
COc1ccccc1C(=O)N1CC(Oc2ccc(-c3noc(-c4ccncc4)n3)cc2)C1	HEK293 tox inconclusive, NIH3T3 tox 35µM (no result: Luciferase inh, NPR1 antag)
CCOC(=O)CCNC(=O)N1CCC(CC2CC2)(NS(C)(=O)=O)CC1	none (no result: Luciferase inh, NPR1 antag)
COc1ccccc1Nc1ncc2c(n1)CN(C(=O)c1cc3ccccc3n1C)CCN2	HEK293 tox 71µM, NIH3T3 tox inconclusive
COCc1ccc2c(c1)c(OC(C)(C)C(=O)NCc1ccncc1)nn2Cc1cccc(OC)c1	HEK293 tox inconclusive, NIH3T3 tox 10µM
c1cncc(Nc2cc3c(cn2)CN(CC2CCOCC2)CCN3)c1	NIH3T3 tox inconclusive, Luciferase inh inconclusive
OCC1(Cc2ccc(F)cc2F)CCCN(c2cnc3ccccc3n2)C1 (stereo unspecified)	HEK293 tox 40µM, NIH3T3 tox inconclusive, SNCA viab count inconclusive, SNCA expr inh inconclusive, NPR1 antag inconclusive
N#Cc1cccnc1-c1ccc(C(=O)N2CCC(NC(=O)c3ccccn3)CC2)cc1	HEK293 tox inconclusive (no result: Luciferase inh, NPR1 antag)
CCC1Oc2ccc(NC(=O)c3ccc(OC)c(OC)c3)cc2CN(Cc2ccc(Cl)cc2)C1=O (stereo unspecified)	HEK293 tox inconclusive, SNCA viab count inconclusive, SNCA expr inh inconclusive
O=C(CN1CCCc2nc(-c3ccccc3)ncc2C1=O)N1CCOCC1	HEK293 tox inconclusive (no result: Luciferase inh, NPR1 antag)
O=C(NC1CCN(c2cc(-c3ccc(F)cc3)[nH]n2)C1)c1ccccc1 (stereo unspecified)	HEK293 tox inconclusive, NIH3T3 tox inconclusive
CCNC(=O)N1CCCC(c2noc(COc3ccccc3)n2)C1 (stereo unspecified)	Luciferase inh 32µM
c1cncc(Nc2cc3c(cn2)CN(Cc2ccsc2)CCN3)c1	HEK293 tox inconclusive, NIH3T3 tox inconclusive, Luciferase inh 20µM
Cc1nn2c(c1-c1cccc3cn[nH]c13)N(C(=O)COc1ccccc1C(N)=O)CCC2	NIH3T3 tox 25µM
Cc1ccc(-c2cn3c(n2)CO[C@@H](CNCc2ccc(-c4ccccn4)cc2)C3)cc1	HEK293 tox 35µM, NIH3T3 tox 40µM, Luciferase inh 35µM, NPR1 antag inconclusive
COc1ccc(C(=O)N2CCN(C(=O)c3nc4cccnc4n(CCc4ccccc4)c3=O)CC2)cc1	HEK293 tox inconclusive (no result: Luciferase inh, NPR1 antag)
Cc1c(-c2ccc(F)cc2)[nH]c2ccc(CNC(=O)c3cnn(C)c3)cc12	HEK293 tox 40µM, NIH3T3 tox inconclusive, Luciferase inh 25µM, NPR1 antag inconclusive
CC(C)(C)OC(=O)NCCCC(=O)N1CCC(n2c(=O)[nH]c3ccccc32)CC1	HEK293 tox inconclusive, NPR1 antag 20µM
O=S1(=O)CCN(c2cccc(-c3nc(C4CCOC4)no3)c2)CC1 (stereo unspecified)	none
CN(C)C(=O)c1ccc(-c2cc3c(cn2)CN(CCc2ccccc2)CCN3)cc1	HEK293 tox inconclusive, NIH3T3 tox inconclusive
O=C(NCCc1ccccn1)C1c2ccccc2C(=O)N(C2CCCCC2)C12CCCCC2 (stereo unspecified)	HEK293 tox 45µM, NIH3T3 tox inconclusive
O=C(NCC1CCCO1)c1ccnc(-c2nnc3ccc(Nc4ccccc4)nn23)c1 (stereo unspecified)	HEK293 tox inconclusive, NIH3T3 tox inconclusive
Cc1noc(C)c1S(=O)(=O)N1CCC(Oc2ccc(-c3noc(C(C)C)n3)cc2)C1 (stereo unspecified)	HEK293 tox 20µM (no result: Luciferase inh, NPR1 antag)
CCOC(=O)COC1CCN(C(=O)CC2CCCC2)CC(=O)N(C)c2ccccc21 (stereo unspecified)	NIH3T3 tox inconclusive (no result: SNCA viab count, Luciferase inh, SNCA expr inh, NPR1 antag)
Cn1c(=O)n([C@H]2CCN(C(=O)Cc3cccnc3)C2)c2ncccc21	none (no result: Luciferase inh, NPR1 antag)
COc1cccc(-c2cc(C3CCN(C(=O)Nc4cccc(C)c4)CC3)[nH]n2)c1	HEK293 tox inconclusive, NIH3T3 tox inconclusive, Luciferase inh inconclusive
